Test results as given in PubChem BioAssay.
The source made the active and inactive calls.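 How the source made its calls, unless noted: active means fluorescence slope higher than the sample average by over 3 SD (cut at about -0.22 in these data, passing the limit was not always enough); inactive means the rest.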

Columns and labels:
[1] = inhibitors of TNFa-induced NFkB p65 translocation, primary screen, imaging, HUVEC, MLSMR starter and 10KST1 sets (AID 438;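 active means inhibition above 20% together with a positive visual image hit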;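 further: compound added about 3h40 before a 20 min TNFalpha stimulation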;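 on inhibition: signal is the nuclear over cytoplasmic p65 intensity ratio per well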); settings: HUVEC TNFa-induced p65 nuclear translocation; cell count: measured here: nuclei count (cytotoxicity indicator), at 2.08 µM; inhibition: at 2 µM, stronger effect = higher value, 0% TNFa-plus-vehicle, 100% no-TNFa wells
[2] = inhibitors of mutant huntingtin aggregation, primary screen, imaging, exon1htt(103Q)mCFP cells, high-content imaging (AID 483;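 active means visual image review flags a hit and inhibition of aggregation exceeds 20%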;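 further: compound exposure lasted 3 days before fixation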;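 on nuclei count: percent of the per-plate median nuclei count of sample wells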); settings: exon1htt(103Q)mCFP cell line, aggregate imaging, at 2 µM; inhibition of aggregation: stronger effect = higher value; nuclei count: measured here: cell count, toxicity
[3] = inhibitors of E-selectin induction by TNFa, primary screen, imaging, HUVEC, immunofluorescence, MLSMR starter and 10KST1 sets (AID 487;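 active means visually confirmed hit in the image check and inhibition above 20%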;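 on inhibition: signal is fraction of cell area covered by stained E-selectin grains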;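 on nuclei count: 100% = median nuclei count of all wells on the same plate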); settings: HUVEC TNFalpha-induced E-selectin immunofluorescence imaging, at 2 µM; inhibition: stronger effect = higher value; nuclei count: measured here: cell number, toxicity
[4] = DUSP6 inhibitors restoring Erk phosphorylation by chemical complementation, primary imaging in DUSP6-transfected HeLa (AID 609;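 active means compounds giving at least 50% inhibition in the cell-based MKP-3 phosphatase rescue imaging test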;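 on inhibition: phospho-Erk level distribution per well compared with pooled transfected vehicle control wells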); settings: HeLa MKP-3 transfected, phospho-Erk imaging KS statistic, at 10 µM, cells stimulated with TPA for 15 min
[5] = molecular target: Dual specificity protein phosphatase 6 (Homo sapiens) (UniProt Q16828); assay: as above; settings: HeLa MKP-3 transfected, phospho-Erk imaging KS statistic; at 10 µM; stronger effect = higher value; cells stimulated with TPA for 15 min
Chain of Dual specificity protein phosphatase 6 (Homo sapiens) (Q16828 whole entry, looked up): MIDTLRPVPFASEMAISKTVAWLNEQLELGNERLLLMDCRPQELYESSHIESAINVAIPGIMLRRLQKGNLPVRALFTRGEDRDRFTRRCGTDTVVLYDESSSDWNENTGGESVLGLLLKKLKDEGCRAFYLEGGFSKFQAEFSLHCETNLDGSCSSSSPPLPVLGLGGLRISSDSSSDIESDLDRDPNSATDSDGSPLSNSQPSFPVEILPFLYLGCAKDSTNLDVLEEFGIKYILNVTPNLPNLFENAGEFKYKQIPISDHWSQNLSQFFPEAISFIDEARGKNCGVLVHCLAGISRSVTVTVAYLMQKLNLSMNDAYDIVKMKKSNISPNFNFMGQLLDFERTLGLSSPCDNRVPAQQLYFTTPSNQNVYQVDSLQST

[6] = molecular target: Voltage-gated potassium channel subunit beta-2 (Rattus norvegicus) (UniProt P62483); assay: KvBeta enzyme negative modulators, primary screen, biochemical, NADPH fluorescence (AID 622); settings: recombinant KvBeta, 4-cyanobenzaldehyde reduction, at 10 µM, stronger effect = higher value;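 further: slope of raw intensity against log time taken from 70 to 1610 s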
Chain of Voltage-gated potassium channel subunit beta-2 (Rattus norvegicus) (P62483 whole entry, looked up): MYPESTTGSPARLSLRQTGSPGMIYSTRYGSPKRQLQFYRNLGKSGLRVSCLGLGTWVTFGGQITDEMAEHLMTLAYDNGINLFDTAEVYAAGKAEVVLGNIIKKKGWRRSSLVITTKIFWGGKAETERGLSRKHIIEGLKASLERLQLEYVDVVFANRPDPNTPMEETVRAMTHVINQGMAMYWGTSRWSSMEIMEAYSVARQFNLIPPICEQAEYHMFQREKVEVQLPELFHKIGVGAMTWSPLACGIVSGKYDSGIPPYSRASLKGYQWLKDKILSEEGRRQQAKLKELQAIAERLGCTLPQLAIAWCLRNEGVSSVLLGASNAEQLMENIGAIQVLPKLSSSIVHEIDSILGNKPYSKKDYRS

[7] = molecular target: Voltage-gated potassium channel subunit beta-2 (Rattus norvegicus) (UniProt P62483); assay: KvBeta positive modulators, primary screen, biochemical, NADPH fluorescence (AID 623;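 active means NADPH fluorescence slope more negative than the mean of all samples by about 3 SD, 99.7% confidence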;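 further: fluorescence intensity change per second fitted from 20 to 320 s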); settings: Recombinant KvBeta, NADPH fluorescence decrease slope, 10 min; at 10 µM; stronger effect = lower value
[8] = molecular target: Alpha-2C adrenergic receptor (Homo sapiens) (UniProt P18825); assay: modulators of alpha2C/GIRK thallium flux, primary screen, cell-based, HEK293 alpha2C/GIRK1/2 (AID 624;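 active means fluorescence slope after compound addition differing from the mean of all screened samples at 99.7% confidence, in either direction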;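 further: slope of fluorescence ratio to pre-addition baseline per second over 15 to 24 s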); settings: thallium flux BTC fluorescence, at 10 µM, actives lie on both sides
Chain of Alpha-2C adrenergic receptor (Homo sapiens) (P18825 whole entry, looked up): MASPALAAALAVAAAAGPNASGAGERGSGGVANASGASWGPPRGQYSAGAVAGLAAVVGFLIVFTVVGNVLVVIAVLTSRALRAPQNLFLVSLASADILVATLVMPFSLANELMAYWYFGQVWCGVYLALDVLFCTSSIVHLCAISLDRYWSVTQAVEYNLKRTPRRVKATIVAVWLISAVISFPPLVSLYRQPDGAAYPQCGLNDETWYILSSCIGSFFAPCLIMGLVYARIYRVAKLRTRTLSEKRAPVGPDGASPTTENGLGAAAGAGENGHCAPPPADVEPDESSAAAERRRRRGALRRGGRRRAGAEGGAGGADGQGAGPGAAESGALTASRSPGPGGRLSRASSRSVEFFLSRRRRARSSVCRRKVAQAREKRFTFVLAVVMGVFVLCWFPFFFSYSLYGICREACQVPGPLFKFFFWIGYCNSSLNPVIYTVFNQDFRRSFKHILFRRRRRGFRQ

[9] = inhibitors of larval lipid processing in zebrafish, primary screen, whole organism, PED6 fluorescence, gall bladder and intestine (AID 686;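 active means a full or partial loss of lipid-probe fluorescence in the fish gall bladder, intestine or both, judged by eye; inactive means no fluorescence loss, or compound toxic to the fish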;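 further: larvae 5 to 7 days old with five fish per well; signal comes from phospholipase A2 cleavage of quenched PED6 carried via bile; overnight exposure to compound and PED6 before scoring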); settings: Zebrafish larvae PED6 lipid processing, fluorescence scoring; screened at 20 µM (by protocol)
[10] = inhibitors of Chlamydomonas gravitaxis, primary screen, whole organism, Chlamydomonas reinhardtii, WT vs cilia-less mutant, absorbance, 96-well (AID 463189;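 active means inhibition at or above 50% relative to wild type and mutant plate controls; inactive means inhibition below 50%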;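 further: 0% = wild type cc124 cells in DMSO and 100% = ciliumless bld1 mutant cells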); settings: OD600 absorbance, 2 days, at 10 µM, stronger effect = higher value
[11] = inhibitors of Sendai virus-induced IRF3 signaling, primary screen, TLR/RLR signaling modifier project, cell-based, Sendai virus stimulus, luciferase, 10K MLSCN set (AID 602276;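 active means inhibition at or above 50% at 10 µM; inactive means inhibition below 50%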;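 further: firefly luciferase from ISG56 promoter only with Renilla not read in this screen; 0% = Sendai virus plus DMSO and 100% = medium plus DMSO without virus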); settings: HEK293 RL24 IRF3 luciferase reporter, at 10 µM, stronger effect = higher value
[12] = inhibitors of poly I:C-induced TLR3 signaling, primary screen, cell-based, poly I:C stimulus, luciferase, 10K MLSCN set (AID 602277;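 active means inhibition of the reporter signal at or above 50%; inactive means inhibition below 50%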); settings: HEK293-TLR3 RL24 IRF3 luciferase reporter, at 10 µM, stronger effect = higher value
[13] = measured here: cell density z-score
[14] = measured here: nuclear c-Myc green intensity z-score
[15] = measured here: nuclear pErk red intensity z-score, stronger effect = higher value

Structure (SMILES) | cell count [1] | inhibition [1] | inhibition of aggregation [2] | nuclei count [2] [%] | inhibition [3] | nuclei count [3] [%] | z-score [4, 13] | z-score [4, 14] | z-score [4, 15] | inhibition [5] | fluorescence slope [6] | NADPH fluorescence slope [7] | slope [8] | outcome [9] | inhibition [10] | inhibition [11] | inhibition [12]
CCCCC[C@H](O)/C=C/[C@@H]1[C@@H](CCCCCCC(=O)O)[C@@H](O)C[C@H]1O | 594 | -7.7% (inactive) | 9% (inactive) | 106 | -80.7% (inactive) | 114 | -0.368 | 0.536 | -0.971 | 7.39% (inactive) | -0.458 (inactive) | -4e-05 (inactive) | 0.00481 (inactive) | inactive | -6.66% (inactive) | 11.4% (inactive) | 33.8% (inactive)
CCCCC[C@H](O)/C=C/[C@H]1C=CC(=O)[C@@H]1C/C=C\CCCC(=O)O | 543 | -11.1% (inactive) | 16% (inactive) | 84.8 | -33.9% (inactive) | 110 | 1.78 | -0.725 | -0.854 | 7.39% (inactive) | -0.458 (inactive) | -5.4e-05 (inactive) | 0.00837 (inactive) | inactive | 5.58% (inactive) | -2.27% (inactive) | 25% (inactive)
Nc1ccc(S(=O)(=O)Nc2ccccn2)cc1 | 684 | 5.6% (inactive) | 15.6% (inactive) | 101 | -123% (inactive) | 131 | -1.05 | -1.54 | 0.683 | 12.4% (inactive) | -0.459 (inactive) | -4.9e-05 (inactive) | 0.00448 (inactive) | inactive | 4.41% (inactive) | 12.4% (inactive) | 42.5% (inactive)
CC(=O)OCC(=O)[C@@]1(O)CC[C@H]2[C@@H]3CCC4=CC(=O)C=C[C@]4(C)[C@@]3(Cl)[C@@H](Cl)C[C@@]21C | 574 | -7.2% (inactive) | -27.9% (inactive) | 64.3 | -50.9% (inactive) | 118 | 0.892 | 0.179 | 0.325 | 11.3% (inactive) | -0.484 (inactive) | -5.1e-05 (inactive) | 0.00396 (inactive) | inactive | 18.7% (inactive) | 5.49% (inactive) | 38.2% (inactive)
CCOC(=O)c1ccc(-n2c(=O)[nH]c3ccccc3c2=O)cc1 | 443 | -3.4% (inactive) | 7.1% (inactive) | 80 | -140% (inactive) | 136 | -0.719 | -0.246 | 0.316 | 11.4% (inactive) | -0.415 (inactive) | -5.7e-05 (inactive) | 0.00476 (inactive) | inactive | 9.26% (inactive) | -16.9% (inactive) | -29.3% (inactive)
COc1ccccc1NC(=O)C1=C(C)NC(SCC(=O)c2ccc(C)cc2)=C(C#N)C1c1ccco1 (stereo not given) | 529 | -0.5% (inactive) | 9.6% (inactive) | 99.4 | 6.5% (inactive) | 114 | 0.647 | -0.415 | 1.41 | -2.07% (inactive) | -0.481 (inactive) | -7.1e-05 (inactive) | 0.00753 (inactive) | inactive | 36.3% (inactive) | -17.3% (inactive) | -56.3% (inactive)
COC(=O)c1cccc(Nc2cc(C)nc(-c3ccccc3O)n2)c1 | 614 | -12.4% (inactive) | -1% (inactive) | 92.7 | -86.5% (inactive) | 118 | -0.273 | 0.157 | -0.334 | 9.91% (inactive) | -0.279 (inactive) | -1.2e-05 (inactive) | 0.00663 (inactive) | inactive | 5.5% (inactive) | -10.3% (inactive) | -37.2% (inactive)
CN(C)CCOC(=O)C(c1ccccc1)C1(O)CCCC1 (stereo not given) | 635 | -7.2% (inactive) | -8.5% (inactive) | 102 | -51% (inactive) | 110 | 0.315 | 0.351 | 1.54 | -6.41% (inactive) | -0.432 (inactive) | -7.3e-05 (inactive) | 0.00471 (inactive) | inactive | 13.5% (inactive) | 15.3% (inactive) | 45.7% (inactive)
Cn1c2c(c(=O)n(C)c1=O)C(NC(=O)C(C)(C)C)(C(F)(F)F)C(=O)N2 (stereo not given) | 538 | -3.9% (inactive) | 0.9% (inactive) | 103 | -105% (inactive) | 131 | -0.683 | -0.488 | -0.945 | 5.26% (inactive) | -0.51 (inactive) | -6.1e-05 (inactive) | 0.00635 (inactive) | inactive | 17.2% (inactive) | 14.7% (inactive) | 16.6% (inactive)
N=c1ncn(CC(O)CN2CCOCC2)c2nc(N3CCOCC3)[nH]c12 (stereo not given) | 536 | -23.6% (inactive) | 20.3% (inactive) | 88.8 | -90.1% (inactive) | 124 | 0.636 | -1.17 | 0.315 | 17.3% (inactive) | -0.517 (inactive) | -2.5e-05 (inactive) | 0.00808 (inactive) | inactive | 17.5% (inactive) | -19.8% (inactive) | -9.49% (inactive)
